A selection: hits, their analogues and other compounds. The true share with any hit is near 1.2%.
GC-B act – GC-B (human) receptor activation. P20594. HEK293-GC-B cells, CNP EC30, cGMP TR-FRET; 0% at EC30 CNP, 100% saturating CNP. activation, % at 10 µM. actives 0.11% (n = 370,000);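 active = activation at 10 µM reaching about 35% in either raw or pattern-adjusted values, limit read from the data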
TLR4 MyD88 comp – inhibitors of human TLR4-MyD88 binding | O00206+Q99836 | HeLa CL3-4 TLR4/MyD88 BLA complementation, FRET ratio | inhibition, % at 8.4 µM | actives 0.18% (n = 200,000); in the data active = inhibition above about 25%;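 also: 0% = vehicle and 100% = reference inhibitor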
Neddylation inh – cullin neddylation inhibition; P61081+Q13564; TR-FRET cullin neddylation, biochemical; inhibition, % at 25 µM; actives 0.58% (n = 360,000); AID 651699; in the data active = inhibition above about 36%
Target sequence (P61081 whole entry, looked up): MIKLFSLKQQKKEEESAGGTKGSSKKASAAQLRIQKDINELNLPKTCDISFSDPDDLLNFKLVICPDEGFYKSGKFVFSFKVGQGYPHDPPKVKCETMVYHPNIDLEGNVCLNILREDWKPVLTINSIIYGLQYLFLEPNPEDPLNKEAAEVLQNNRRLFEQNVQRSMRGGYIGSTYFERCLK
Target sequence (Q13564 whole entry, looked up): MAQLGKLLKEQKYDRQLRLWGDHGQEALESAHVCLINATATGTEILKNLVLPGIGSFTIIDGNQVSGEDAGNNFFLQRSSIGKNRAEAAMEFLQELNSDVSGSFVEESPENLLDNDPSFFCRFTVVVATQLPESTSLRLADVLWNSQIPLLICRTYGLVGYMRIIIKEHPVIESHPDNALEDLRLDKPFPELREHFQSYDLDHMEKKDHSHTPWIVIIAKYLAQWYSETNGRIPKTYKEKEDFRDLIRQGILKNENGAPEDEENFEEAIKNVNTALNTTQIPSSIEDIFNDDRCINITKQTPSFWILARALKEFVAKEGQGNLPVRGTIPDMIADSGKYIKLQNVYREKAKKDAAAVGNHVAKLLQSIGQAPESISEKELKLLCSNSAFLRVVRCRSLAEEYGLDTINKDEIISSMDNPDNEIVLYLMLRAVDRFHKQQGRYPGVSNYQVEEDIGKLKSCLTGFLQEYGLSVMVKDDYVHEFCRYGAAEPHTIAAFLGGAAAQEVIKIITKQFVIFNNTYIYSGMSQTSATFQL
TLR9-MyD88 inh – inhibitors of human TLR9-MyD88 binding. Q9NR96+Q99836. CHO BLA complementation TLR9-MyD88, CCF4 FRET ratio. inhibition, % at 4.98 µM. actives 0.21% (n = 340,000). AID 504734;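 active = inhibition above the mean over all tested compounds plus 3 SD, cut at about 21% in these data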;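 also: 0% = DMSO only wells and 100% = clavulanate BLA inhibitor control wells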
GC-A act – GC-A (human) enzyme activation. P16066. HEK293 GC-A cells, cGMP TR-FRET, EC30 ANP; 0% at EC30 ANP, 100% saturating ANP. activation, % at 10 µM. actives 0.14% (n = 370,000); in the data active = activation above about 40%
NOD2 RIPK2 PPI – inhibitors of human NOD2-RIPK2 interaction; actives 0.38% (n = 360,000); O43353; CHO BLA complementation NOD2-RIPK2, CCF4 ratio; inhibition, % at 4.98 µM; in the data active = inhibition above about 21%;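 also: 0% = vehicle only and 100% = reference blocker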
Neddyl inh conf – confirmation of human cullin neddylation inhibitors | shares compounds with Neddylation inh | actives 13% (n = 1,800) | TR-FRET cullin neddylation biochemical assay | calls only at 25 µM; in the data active = inhibition above about 40%;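 also: neddylation substrate is the cullin 1 ring ligase complex with SKP2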
Starred values were filed as active, the others as inactive; i = inactive; . = no result given; + = active, no number.

SMILES	GC-B act	TLR4 MyD88 comp	Neddylation inh	TLR9-MyD88 inh	GC-A act	NOD2 RIPK2 PPI	Neddyl inh conf
COc1ccc(C2(O)CC3CCC(C2)N3c2nc(C)cc(C)c2C#N)cc1 (configuration not stated)	4	3	38*	2	-9	-2	i
COc1cc(-n2c3nc4ccccc4nc3c3c(=O)n(Cc4ccco4)cnc32)cc(OC)c1OC	.	-8	.	.	.	.	.
Cc1ccc(Cn2c(/C=C/c3ccco3)nc3ccccc32)cc1	11	8	45*	-2	28	-6	.
CCSc1nnc(-c2ccc(S(=O)(=O)N3CCCC3)cc2)n1C	1	0	46*	-3	4	-3	i
Nc1c(Cl)cc(Cl)cc1C(=O)OCC(=O)N1CCCC1=O	.	.	47*	8	.	-5	i
O=C(CN1CCc2onc(-c3ccc(-n4cc(-c5ccccc5)nn4)cc3)c2C1=O)N1CCOCC1	-5	.	.	.	3	.	.
COc1ccc(CCNC(=O)c2ccc3c(c2)ncn3C2CCCCC2)cc1	-7	.	.	.	1	.	.
O=C(NC1CCCCC1)C(c1ccnc2ccccc12)n1c(=O)c(-c2ccco2)nc2ccccc21 (configuration not stated)	-6	.	27	.	-1	-5	.
Cc1ccc(S(=O)(=O)c2nnn3c2nc(N2CCCCC2)c2ccccc23)cc1	26	-12	-20	0	21	2	.
O=C(O)CNS(=O)(=O)c1ccc2c(c1)CCCC2	3	-1	11	4	4	-2	.
COC(=O)[C@]12C[C@H](CC(=O)N3CCC(c4ccccc4)CC3)C(=O)N(Cc3ccc4c(c3)OCO4)C1=C[C@H](COCc1ccccc1)O[C@@H]2C	1	.	.	.	-3	.	.
Nc1ccc(C(=O)N/N=C/c2cn(Cc3ccccc3)c3ccccc23)cc1	0	.	41*	-23	2	-7	i
C(=C\c1ccccc1)/CSc1nnc(COc2ccccc2)n1Cc1ccco1	-7	.	.	.	-7	.	.
COc1ccc(OC)c(/C=N/Nc2cc(C)nc(N3CCOCC3)n2)c1	-1	.	39*	.	4	2	i
CCOc1ccccc1CNc1ccc(N2CCOCC2)c(C(=O)O)c1	-1	3	41*	8	-1	-3	i
CCc1c(C)n2nc(C)cc2[nH]c1=O	-3	-14	47*	-7	3	-13	+
c1csc(-c2nc3nc4ccccc4nc3n2Cc2ccc3c(c2)OCO3)c1	38*	-7	37*	-2	25	-6	i
O=C(C1CCC1)N1CCc2cc(S(=O)(=O)C3CCN(Cc4ccc(F)cc4)CC3)ccc21	-1	.	.	.	-2	.	.
CCOC(=O)c1sc2nc(C)cc(-c3ccccc3)c2c1N	-5	9	.	10	11	16	.
O=C(CCCc1c[nH]c2ccccc12)N1CCN(c2ccc(N3CCOCC3)nn2)CC1	-3	1	44*	-2	0	8	+
CCC(NC(=O)c1ccc2c(ccn2Cc2cccc(-c3ccccc3C(=O)O)c2)c1)c1ccccc1 (configuration not stated)	6	.	.	.	0	.	.
C[C@H](CO)N1C[C@H](C)[C@@H](CN(C)C(=O)Nc2ccc(-c3cccs3)cc2)OCc2cn(nn2)CCCC1=O	4	.	.	.	8	.	.
CC(C)(C)N1Cc2nnn(Cc3ccccc3)c2-c2cc(N3CCCCC3)ccc2S1(=O)=O	0	.	.	.	-7	.	.
COc1ccc2oc(C(=O)OCC(=O)NC3CCCCC3)c(C)c2c1	-7	.	66*	0	-2	-4	i
COc1cc(-c2cc(C(=O)N3CCN(c4ccccn4)CC3)c3ccccc3n2)cc(OC)c1OC	3	-5	42*	-2	8	2	i
SMILES	GC-B act	TLR4 MyD88 comp	Neddylation inh	TLR9-MyD88 inh	GC-A act	NOD2 RIPK2 PPI	Neddyl inh conf
COc1ccc(-n2c(SCc3cccc4ccccc34)nnc2-c2ccccc2)cc1	-19	.	.	.	-27	.	.
O=C1N2CCc3ccccc3C2CS(=O)(=O)N1Cc1ccc(F)cc1 (configuration not stated)	-3	.	.	.	0	.	.
CCCCCCCCN1C(=O)[C@@H](CC(=O)NCCc2ccccc2OC)C[C@@]2(C(=O)OC)C1=C[C@H](C1CCCC1)O[C@@H]2C	-3	.	.	.	-4	.	.
CCn1cc(C(=O)O)c(=O)c2cc(F)c(N3CCN(C(=S)NC(=O)c4ccc(Br)cc4)CC3)cc21	-3	9	31	.	-3	-4	.
CCCC(=O)N1CCN(c2nc(CC(C)C)c3c(c2C#N)CCC3)CC1	-6	-3	38*	-4	1	1	i
COc1cc(/C=C/c2ccc(O)cc2)cc(OC)c1	-13	.	38	-4	-2	-5	.
CC(C)C[C@H](NC1(C(=O)NCCc2c[nH]c3ccccc23)CCC1)C(=O)NCCCc1ccccc1	-11	.	.	.	1	.	.
C1CCN(C2CCN(c3nc4nonc4nc3N3CCSCC3)CC2)C1	2	-8	-17	4	-1	-7	.
COc1ccc(C[C@H]2c3cc(O)c(OC)cc3CC[N+]2(C)[O-])cc1O (some centres not stated)	-4	.	46*	-3	-7	0	+
O=C(CC12CC3CC(CC(Br)(C3)C1)C2)NC1CCCC1	0	.	-1	-1	4	3	.
O=C(COC(=O)c1cc(-c2ccc(F)cc2)nc2ccccc12)NCC1CCCO1 (configuration not stated)	-2	2	49*	-1	0	5	i
O=C(CCN1C(=O)S/C(=C/c2ccc(F)cc2)C1=O)Nc1ccc(O)c(C(=O)O)c1	3	.	44*	6	-1	-10	i
CN(C(=O)CN1C(=O)NC2(CCc3ccccc32)C1=O)C1CCCCC1 (configuration not stated)	9	.	4	.	0	-6	.
CCOC(=O)[C@@]12CN(C(=O)OC(C)(C)C)CC=C1N(Cc1ccc(OC)cc1)C(=O)[C@H]2CC(=O)NCC1CCCCC1	6	.	.	.	-4	.	.
Cc1ccc2c(c1)c1c3n2CC(=C2C(=O)OC(C)(C)OC2=O)NC3CCC1 (configuration not stated)	1	7	45*	16	4	18	i
S=c1[nH]nc(-c2cc(-c3ccccc3)n[nH]2)n1N=Cc1cccc(Oc2ccccc2)c1	-7	.	.	.	-9	.	.
Nc1ncc(-c2ccccc2)c(-c2ccc(O)cc2O)n1	-4	.	4	6	46*	-5	.
CCOC(=O)C1=C(C(=O)OCC)c2ccc(OC)c(OC)c2C1	2	.	41*	-15	-3	-20	i
